Bioassay records: PubChem BioAssay, several laboratories
The list is not random: actives were taken first. Their share in the collection is about 6.6%.
BoNT-F LC inh: BoNT/F light chain protease inhibitors, primary screen, biochemical, flow cytometry, MLPCN library; Botulinum neurotoxin type F light chain protease (Clostridium botulinum); Multiplex microsphere protease cleavage assay; inhibition, % at 10 µM; 360,000 tested, 0.22% active; AID 588497, 2011; in the data active = inhibition above about 35%, passing the limit was not always enough; inconclusive = no clear call, values can overlap the other calls; also: plate controls were buffer without enzyme for full effect and enzyme alone for no effect
GDH-TPI counter: GDH-TPI coupling enzyme inhibitors, primary screen, artefact control for M. tuberculosis FBA inhibitor project, biochemical, absorbance, full deck. inhibition, % at 4.8 µM. GDH-TPI coupled enzyme counterscreen, NADH absorbance. 360,000 tested, 1.2% active; in the data active = inhibition above about 30%;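 also: 0% = DMSO wells and 100% = wells lacking the enzyme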
Anthrax LF prot: Bacillus anthracis LF protease inhibitors, primary screen, biochemical, multiplex microsphere, MLPCN library. Lethal factor (Bacillus anthracis), P15917. 360,000 tested, 0.12% active. inhibition, % at 10 µM. multiplex microsphere protease cleavage assay. AID 588501, 2011; also: plate controls were buffer without enzyme for full effect and enzyme alone for no effect
Target sequence (P15917 whole entry, looked up): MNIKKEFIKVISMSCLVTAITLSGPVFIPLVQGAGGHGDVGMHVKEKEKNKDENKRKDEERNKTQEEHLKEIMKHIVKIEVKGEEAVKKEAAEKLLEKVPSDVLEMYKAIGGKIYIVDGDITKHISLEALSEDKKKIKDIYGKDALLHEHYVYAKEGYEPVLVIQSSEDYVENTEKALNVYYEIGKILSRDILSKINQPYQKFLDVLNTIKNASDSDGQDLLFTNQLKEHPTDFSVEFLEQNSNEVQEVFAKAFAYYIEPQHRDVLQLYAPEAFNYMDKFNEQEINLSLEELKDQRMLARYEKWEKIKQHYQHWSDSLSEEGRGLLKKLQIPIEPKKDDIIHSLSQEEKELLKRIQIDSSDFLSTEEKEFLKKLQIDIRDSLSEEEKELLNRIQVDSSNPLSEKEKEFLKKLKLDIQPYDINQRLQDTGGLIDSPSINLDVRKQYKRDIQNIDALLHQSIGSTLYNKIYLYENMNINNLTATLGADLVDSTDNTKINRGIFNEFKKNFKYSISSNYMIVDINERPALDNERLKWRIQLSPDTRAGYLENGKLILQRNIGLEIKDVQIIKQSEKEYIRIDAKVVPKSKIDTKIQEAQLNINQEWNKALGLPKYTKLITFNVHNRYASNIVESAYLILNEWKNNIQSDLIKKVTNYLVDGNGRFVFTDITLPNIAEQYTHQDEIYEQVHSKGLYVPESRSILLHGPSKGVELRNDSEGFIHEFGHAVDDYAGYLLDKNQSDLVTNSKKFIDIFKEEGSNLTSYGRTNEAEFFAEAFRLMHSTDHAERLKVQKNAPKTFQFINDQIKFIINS
Autofluor counter: flagged as autofluorescent in microsphere protease counterscreen; compound autofluorescence counterscreen, microsphere flow cytometry; hits give high values; fluorescence intensity (no concentration beside the values); 360,000 tested, 3.1% active; in the data active = fluorescence intensity above about 16000; inconclusive = no clear call, values can overlap the other calls
Mtb FBA inh: Mtb FBA enzyme inhibitors, primary screen, biochemical, fluorescence, strain H37Rv. Fructose-bisphosphate aldolase (Mycobacterium tuberculosis (strain ATCC 25618 / H37Rv)), …. purified M. tuberculosis FBA, fluorescence read-out. inhibition, % at 1 µM. 360,000 tested, 2.3% active. AID 588726, 2011; in the data active = inhibition above about 27%;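 also: 0% = vehicle and 100% = reference inhibitor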
BoNT-A LC inh2: BoNT/A light chain protease inhibitors, primary screen, biochemical, flow cytometry, MLPCN library. multiplex microsphere protease substrate cleavage. inhibition, % at 10 µM. 360,000 tested, 0.17% active. AID 588499, 2011; also: plate controls were buffer without enzyme for full effect and enzyme alone for no effect
Numbers without * were called inactive; ? = inconclusive; nt = not tested or not shown; + = active, no number. Rule as the data show it, unless noted: active = inhibition above about 30%; inconclusive = no clear call, values can overlap the other calls; inactive = below that.

SMILES | BoNT-F LC inh | GDH-TPI counter | Anthrax LF prot | Autofluor counter | Mtb FBA inh | BoNT-A LC inh2
c1ccc2c(N3CCCCC3)nc(N3CCCC3)nc2c1 | -4 | -4 | 8 | 8374 | 9 | 1
Cn1ccc2c(-c3cccc(C=O)c3)cc3c(c21)C1CCC3O1 (stereo unspecified) | 6 | nt | -5 | 5895 | 3 | 1
Cc1ccc2nc(SCC(=O)c3ccc(Cl)s3)[nH]c2c1 | -2 | 5 | -3 | 19540* | -2 | 0
COC(=O)c1ccc(/C=N/NC(=O)CC(=O)NC(C)C)cc1 | -1 | 3 | -3 | 12686 | -3 | 0
Cc1ncoc1C(=O)Nc1ccc2c(c1)OCCO2 | 6 | -10 | -5 | 18125* | -2 | 6
COC(=O)c1c(C(=O)OC)c(-c2ccc(C)cc2)n2c1CCC2 | -7 | 10 | 0 | 24446* | 4 | -5
Cc1ccc(S(=O)(=O)N(C)c2ccc(C(=O)Nc3ccccc3C(=O)N3CCOCC3)cc2)cc1 | 6 | 6 | -8 | 4095 | 1 | 1
CC(=O)C(Cc1ccccc1)NC(=O)COc1ccc2c(c1)OCO2 (stereo unspecified) | 1 | 1 | 8 | 3756 | -3 | -1
COc1cc(NC(=O)COc2ccccc2[N+](=O)[O-])ccc1NC(=O)c1cccs1 | 2 | 41* | -5 | 3335 | 0 | 0
COc1ccc(N2CCN(CC(=O)N3CCC(C)CC3)CC2)cc1 | -4 | 10 | -1 | 17583* | 2 | -3
CCOC(=O)N1CCN(C(=O)c2ccc(C)c(S(=O)(=O)Nc3cccc(C)c3C)c2)CC1 | -16 | 2 | 2 | 9944 | 3 | ?
Cc1cc(O)c(-c2cc(C(=O)Nc3sc4c(c3C(=O)NCc3ccco3)CCC4)[nH]n2)cc1C | -6 | 34* | 2 | 4982 | 2 | -2
N#Cc1cccc(C(=O)OCC(=O)c2ccc3c(c2)NC(=O)CO3)c1 | 9 | -2 | -1 | ? | -1 | 9
Cc1cc(C(=O)CSc2nc3ccc(Cl)cc3[nH]2)c(C)n1Cc1ccco1 | 5 | 5 | -4 | 3621 | 4 | 2
CCC(C)n1c(=N)c(C#N)cc2c(=O)n3cccc(C)c3nc21 (stereo unspecified) | -3 | 1 | 0 | 4434 | 20 | 0
COc1ccc(Nc2ncnc3c2c(C)c(C)n3CCCN(C)C)cc1 | 4 | 3 | 0 | 3684 | 0 | -2
COC(=O)c1ccccc1NC=C1C(=O)OC2(CCCCC2)OC1=O | -5 | 22 | -4 | 4703 | 4 | -1
COc1ccc([C@H]2CC(=O)C=C(c3c(OC)cccc3OC)C2)cc1 | -18 | 10 | -2 | 3094 | 2 | -1
COc1ccc(S(=O)(=O)NCc2ccncc2)cc1OC | -2 | -1 | 0 | 23943* | 0 | -2
Cc1ccnc(NS(=O)(=O)c2ccc(N=CC3=C(O)CC(C)(C)CC3=O)cc2)n1 | 2 | 29 | -1 | 22067* | -2 | ?
Cc1ccc(S(=O)(=O)C2(C(=O)N3CCCCCC3)CC2)cc1 | -4 | 10 | -4 | 16721* | 3 | ?
O=C(/C=C/c1ccco1)NC(=S)Nc1cccc(-c2nc3ccccc3s2)c1 | -23 | 38* | 0 | 4606 | 0 | 0
O=C(NCc1ccco1)c1cnc2sccn2c1=O | -3 | 33* | -4 | 4163 | 1 | -1
Cc1ccc2[nH]c(=O)c(CN(CCN3CCOCC3)C(=O)Nc3ccc(F)cc3)cc2c1 | -17 | 11 | -2 | 2719 | 4 | 0
CCCCNC(=O)NC1CCCC1 | 3 | 4 | 1 | 9460 | 1 | 0
SMILES | BoNT-F LC inh | GDH-TPI counter | Anthrax LF prot | Autofluor counter | Mtb FBA inh | BoNT-A LC inh2
COc1ccc(NCC(=O)Nc2cccc(C(F)(F)F)c2)cc1S(=O)(=O)N1CCOCC1 | 1 | 12 | 2 | 3927 | 5 | 0
O=C(CSc1nc2ccc(Cl)cc2[nH]1)NCCc1ccccc1 | -4 | 8 | -1 | 6683 | -2 | 2
Cc1cc(=O)oc2c(C)c(OC(C)C(=O)NCC3CCC(C(=O)O)CC3)ccc12 (stereo unspecified) | 0 | 13 | -3 | 5760 | 4 | 0
COC(=O)c1ccc(C)c(NC(=O)CCCN2C(=O)NC(C)(C)C2=O)c1 | nt | -4 | nt | nt | 1 | nt
Cc1ccnc(N/C=C(\C#N)c2nc(-c3cccc(Br)c3)cs2)c1 | 39* | 0 | 39* | 8599 | 1 | 56*
COc1cccc(=O)c2c(C)n(-c3cc(C)cc(C)c3)c(C)c12 | 1 | 3 | -3 | 20048* | 1 | 3
C=CCN(CC=C)c1cnn(-c2nc3ccccc3[nH]2)c(=O)c1Cl | -2 | 19 | -2 | 21324* | 2 | -3
Cc1c(C(=O)N2CCCC2)sc(NC(=O)c2ccco2)c1C#N | -7 | 31* | -5 | 2373 | -3 | 1
CC(C)(O)C#Cc1ccc(N2C(c3ccsc3)=Cc3ccc(F)cc3C2c2c[nH]c3ccccc23)cc1 (stereo unspecified) | -1 | nt | -2 | 4838 | nt | 1
CCCS(=O)(=O)N1CCCC(C(=O)NCCc2cccc(C)c2)C1 (stereo unspecified) | -9 | -1 | -15 | 3545 | 0 | -1
N=C1/C(=C\c2ccc(SCc3ccccc3)o2)C(=O)N=C2SC(CC(=O)N3CCOCC3)=NN12 | -5 | 39* | -5 | 4946 | -3 | 0
C=CCn1c(SCC(=O)OCC)nc2cc(C(=O)NCc3ccco3)ccc2c1=O | 0 | 17 | -2 | 23049* | 1 | 1
CC(=O)N1c2ccc(S(=O)(=O)NCC3CCC(C(=O)N4CC(C)CC(C)C4)CC3)cc2CC1C (stereo unspecified) | 2 | 5 | 0 | 4427 | -2 | -1
Cc1cccc(OCCNC(=O)CCNS(=O)(=O)c2ccc3ccccc3c2)c1 | 0 | 1 | 0 | 3929 | 2 | 0
Cc1cccc(NC(=O)CN2C(=O)N/C(=C\c3ccc(N4CCOCC4)cc3)C2=O)c1 | -2 | 31* | 2 | 8919 | -3 | 0
O=c1cc(C(F)(F)F)[nH]c2c(C(F)(F)F)cccc12 | -8 | 24 | -3 | 2942 | + | 0
O=c1[nH]c(=S)n(Cc2ccco2)c(O)c1C=NCc1cccs1 | -2 | 34* | -1 | 4678 | 4 | 0
N#CCCN(C(=O)CN1CCN(S(=O)(=O)c2ccc3c(c2)OCCO3)CC1)c1ccc(F)cc1 | 1 | 2 | -8 | 3090 | 0 | 0
Cc1nc(SCC(=O)NC(C)c2ccccc2)c2oc3ccccc3c2n1 (stereo unspecified) | 1 | 4 | -2 | 19999* | -1 | 0
COc1ccc(C(=O)COC(=O)CCN=C2NS(=O)(=O)c3ccccc32)cc1OC | 0 | -6 | -2 | 20801* | 0 | 0
CCOC(=O)N1CCC(NC(=O)c2oc3c(c2C)-c2[nH]ncc2CC3)CC1 | -5 | -4 | -4 | 20954* | 7 | ?
CC1(C)CC(=O)C(C=NCCCn2ccnc2)=C(O)C1 | 2 | 14 | -1 | 21981* | 1 | 1
